Test results: PubChem BioAssay AID1159580 (chemical genetic matrix, 2015)
Where “and” joins values, the source holds several entries; their conditions need not be identical. Equal entries are not always repeated. The whole screen tested about 5,500 compounds, of which about 2,000 (36%) were called active. Not shown: some 18% with an inconclusive outcome. No stated cut-off is given here; in the data, active means normalized growth mostly below about 0.91 (no sharp cut-off); inconclusive means no clear call, values can overlap the other calls; inactive means mostly above about 0.92. Some of the results follow.

Test: chemical genetic growth profiling, strain panel (AID 1159580);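 further: tested at 20 µM; growth read once vehicle control cultures reached saturation at 30 °C; 1 = growth at the plate median or of vehicle wells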
Conditions: S. cerevisiae deletion strains, growth OD

Measured: normalized growth

CC1=C(/C=C/C(C)=C/C=C/C(C)=C\C(=O)O)C(C)(C)CCC1
inactive: locus YAL013W, strain DEP1, stronger effect = lower value 0.968 | locus YAL021C, strain ccr4, stronger effect = lower value 1.01 | locus YAL026C, strain drs2, stronger effect = lower value 0.999 | locus YAL030W, strain snc1, stronger effect = lower value 0.977 | locus YAL040C, strain CLN3, stronger effect = lower value 1.01 | locus YBL061C, strain skt5, stronger effect = lower value 0.984 | locus YBR009C, strain hhf1, stronger effect = lower value 1.01 | locus YBR021W, strain FUR4, stronger effect = lower value 1.02 | locus YBR023C, strain chs3, stronger effect = lower value 0.985 | locus YBR171W, strain sec66, stronger effect = lower value 0.964 | locus YBR229C, strain ROT2, stronger effect = lower value 1 | locus YBR231C, strain swc5, stronger effect = lower value 0.989 | locus YBR279W, strain paf1, stronger effect = lower value 0.996 | locus YCL011C, strain gbp2, stronger effect = lower value 0.994 | locus YCL016C, strain dcc1, stronger effect = lower value 0.999 | locus YCL029C, strain bik1, stronger effect = lower value 0.992 | locus YCL061C, strain MRC1 (second series), stronger effect = lower value 1 | locus YCL069W, strain vba3, stronger effect = lower value 0.986 | locus YCR088W, strain abp1, stronger effect = lower value 0.995 | locus YDL005C, strain med2, stronger effect = lower value 0.979 | locus YDL035C, strain GPR1, stronger effect = lower value 0.95 | locus YDL040C, strain nat1, stronger effect = lower value 0.987 | locus YDL074C, strain BRE1, stronger effect = lower value 0.856 | locus YDL101C, strain DUN1, stronger effect = lower value 1.01 | locus YDL134C, strain PPH21, stronger effect = lower value 1 | locus YDL185W, strain tfp1, stronger effect = lower value 1 | locus YDL192W, strain arf1, stronger effect = lower value 1 | locus YDR001C, strain nth1, stronger effect = lower value 0.987 | locus YDR069C, strain doa4, stronger effect = lower value 0.967 | locus YDR101C, strain arx1, stronger effect = lower value 0.985 | locus YDR137W, strain rgp1, stronger effect = lower value 0.937 | locus YDR150W, strain NUM1, stronger effect = lower value 1.02 and 1.01 | locus YDR159W, strain sac3, stronger effect = lower value 1.01 | locus YDR162C, strain NBP2, stronger effect = lower value 0.957 | locus YDR195W, strain ref2 0.972 | locus YDR297W, strain sur2, stronger effect = lower value 0.987 | locus YDR318W, strain mcm21, stronger effect = lower value 0.97 | locus YDR334W, strain swr1, stronger effect = lower value 0.982 | locus YDR335W, strain msn5, stronger effect = lower value 0.987 | locus YDR363W, strain ESC2, stronger effect = lower value 1.01 | locus YDR388W, stronger effect = lower value 1 | locus YDR392W, strain spt3, stronger effect = lower value 1.01 | locus YDR502C, strain sam2, stronger effect = lower value 0.975 | locus YEL003W, strain gim4, stronger effect = lower value 0.989 | locus YEL037C, strain rad23, stronger effect = lower value 0.979 | locus YEL061C, strain CIN8 (second series), stronger effect = lower value 0.991 | locus YEL061C, strain CIN8, stronger effect = lower value 1 | locus YER002W, strain NOP16, stronger effect = lower value 1.03 | locus YER015W, strain faa2, stronger effect = lower value 0.993 | locus YER016W, strain bim1, stronger effect = lower value 1.02 | locus YER110C, stronger effect = lower value 1 | locus YER111C, strain swi4, stronger effect = lower value 0.954 | locus YER155C, strain BEM2 (second series), stronger effect = lower value 1 | locus YER155C, strain BEM2, stronger effect = lower value 1.01 | locus YER167W, strain BCK2, stronger effect = lower value 0.966 | locus YFR010W, strain ubp6, stronger effect = lower value 0.961 | locus YGL078C, strain dbp3, stronger effect = lower value 1 | locus YGL086W, strain mad1, stronger effect = lower value 0.992 | locus YGL167C, strain pmr1, stronger effect = lower value 0.975 | locus YGL173C, strain kem1, stronger effect = lower value 0.972 | locus YGL227W, strain vid30, stronger effect = lower value 0.974 | locus YGL240W, strain doc1, stronger effect = lower value 0.958 | locus YGL248W, strain PDE1, stronger effect = lower value 0.995 | locus YGL253W, strain hxk2, stronger effect = lower value 0.996 | locus YGR078C, strain PAC10, stronger effect = lower value 0.908 and 1.02 | locus YGR135W, strain pre9, stronger effect = lower value 0.974 | locus YGR229C, strain SMI1, stronger effect = lower value 0.82 and 1.02 | locus YGR252W, strain gcn5, stronger effect = lower value 1.02 | locus YHR013C, strain ard1, stronger effect = lower value 0.982 | locus YHR027C, strain rpn1, stronger effect = lower value 0.997 | locus YHR030C, strain SLT2, stronger effect = lower value 1 and 1.02 | locus YHR079C, strain IRE1 (second series), stronger effect = lower value 0.988 | locus YHR079C, strain IRE1, stronger effect = lower value 1.04 | locus YHR094C, strain hxt1, stronger effect = lower value 0.999 | locus YHR129C, strain ARP1, stronger effect = lower value 0.996 | locus YHR142W, strain chs7, stronger effect = lower value 0.979 | locus YHR200W, strain rpn10, stronger effect = lower value 1 | locus YIL066C, strain RNR3, stronger effect = lower value 0.984 | locus YIL073C, strain SPO22, stronger effect = lower value 0.934 | locus YIL125W, strain kgd1, stronger effect = lower value 0.995 | locus YIR030C, strain dcg1, stronger effect = lower value 1.01 | locus YJL092W, strain hpr5, stronger effect = lower value 0.965 | locus YJL095W, strain BCK1 (second series), stronger effect = lower value 0.99 | locus YJL095W, strain BCK1, stronger effect = lower value 0.918 and 1.01 | locus YJL115W, strain asf1, stronger effect = lower value 0.962 | locus YJL129C, strain trk1, stronger effect = lower value 0.956 | locus YJL134W, strain LCB3, stronger effect = lower value 1 | locus YJL154C, strain vps35, stronger effect = lower value 0.986 | locus YJL164C, strain tpk1, stronger effect = lower value 1.01 | locus YJL166W, strain qcr8, stronger effect = lower value 0.928 | locus YJL168C, strain set2, stronger effect = lower value 0.999 | locus YJL187C, strain SWE1 (second series), stronger effect = lower value 0.986 | locus YJL187C, strain SWE1, stronger effect = lower value 0.994 | locus YJR043C, strain POL32, stronger effect = lower value 0.87 | locus YJR066W, strain TOR1, stronger effect = lower value 0.972
